From PubChem BioAssay (NCI) come the findings set out here.

Compounds without any hit were thinned out: in the full panel of roughly 83,000, 20% have a hit.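 Single-dose data. Exposure time 48 hours. Values below 10 considered active.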 Values without a mark were called inactive. Active and inactive are the calls of the source.

One assay deals with SF-295 CNS. As to the kind of experiment: NCI-60 one-dose screen, 48 h (100 = growth as untreated, 0 = no growth, -100 = all killed). Particulars: 10 µM unless noted.
As to `Cn1cc(-c2cc(N)n3nc(-c4c[nH]c5ccccc45)cc3n2)c2cccnc21`, the growth was -4.84% (active). The same measure, in the same setting: for `CN(C)c1nc(NCCNS(=O)(=O)c2ccc(C3=Nc4c(N)nc(N)nc4NC(c4ccccc4)C3)cc2)nc(Nc2ccc(F)cc2)n1` (centres undefined) the value was 42.6%; for `COc1ccc(-c2ccc(SCC(=O)NCCc3ccc(S(N)(=O)=O)cc3)nn2)cc1`, 84.9%. `O=C(CCN1C(=O)/C(=C/c2ccc(F)cc2)SC1=S)N1CCOCC1`: the growth is 104%.

`Cc1cc2nc3c4ccccc4n(CC4=NCCN4)c3nc2cc1C`: the growth was -74.8% (active). Consider `Cc1ccc(C(=O)NN2C(=O)/C(=C/C=C/c3ccc([N+](=O)[O-])o3)SC2=S)cc1`, for which the growth was -87.6% (active). The same measure, in the same setting: the value for `Cc1cc2nc3c([nH]c2cc1C)c1ccc(=O)cc1n3CCN(C)C` was 27%; that for `N/C(=N\c1nc2ccccc2s1)NC(=O)Nc1c(Cl)cccc1Cl` was 28.2%; that for `Brc1ccc(-c2n(Cc3ccc4ccccc4c3)c(-c3ccccc3)c(-c3ccccc3)[n+]2Cc2ccc3ccccc3c2)cc1` was -86.3% (active). Still for that read-out and setting: the value for `C=C1CC[C@@H]2[C@]3(C)COC(c4cn[nH]c4-c4ccc(Br)cc4)O[C@@H]3CC[C@@]2(C)[C@@H]1C/C=C1/C(=O)OCC1O` (some centres undefined) was -65.6% (active); that for `COc1ccc(-c2nc3cc(C)ccc3n2CC(=O)N=Nc2c(O)[nH]c3ccc(Br)cc23)cc1` was -61.4% (active); that for `CC12CC[C@@H]3[C@]4(C)COC(c5cn[nH]c5-c5cccc(Br)c5)O[C@@H]4CC[C@@]3(C)[C@@H]1CC(C1=CCOC1=O)O2` (some centres undefined) was 34.9%. Same read-out and setting: for `COc1c(F)ccc(C(=O)Nc2ccc3nc(NC(=O)C4CCCN(S(=O)(=O)c5ccc(C#N)cc5)C4)sc3c2)c1F` (centres undefined) the value was 90.1%; for `COc1ccc2c(c1)c(-c1cc3nc(-c4cn(C)c5ncccc45)cc(N)n3n1)cn2C`, -79.4% (active); for `CC(=O)c1cc(C(=O)c2ccccc2)n2c1ccc1ccccc12`, 106%. With `COc1ccc2[nH]c(=O)c(CSc3nccc(-c4ccc(OC)c(OC)c4)n3)cc2c1`, the growth is -30.4% (active). Take `COc1ccc(NC(=O)Cn2c3c(sc2=O)[C@H]2[C@@H](O)[C@@H](O)[C@H](O)[C@@H]2CS3)cc1`: the growth is 105%. Same read-out and setting: the value for `C=C1CCC2C3(C)COC(c4cccs4)OC3CCC2(C)C1CC(Sc1ccccc1)C1=CCOC1=O` (centres undefined) was 92.5%.

Consider `CC1CN(c2oc(-c3ccc([N+](=O)[O-])cc3)nc2C#N)CC(C)O1` (centres undefined), for which the growth is 95.5%.

As for `Cc1occc1C(=O)NN1C(=O)/C(=C/C=C/c2ccc([N+](=O)[O-])o2)SC1=S`, the growth was 47%.

`N=C1N=C(SCc2nc3ccccc3[nH]2)NC(=O)/C1=C/c1ccc(Cl)cc1`: the growth is 103%.

Consider `O=C(NN1C(=O)/C(=C/C=C/c2ccc([N+](=O)[O-])o2)SC1=S)c1ccccc1O`, for which the growth is -48.2% (active). On the same count and under the same terms, for `COc1ccc(-c2nc3cc(C)ccc3n2CC(=O)N=Nc2c(O)[nH]c3ccc(Cl)cc23)cc1` the value was -67.5% (active).

On to `COC1=C[C@]23CCC(=O)N2CCc2cc4c(cc2[C@@H]3[C@@H]1OC(=O)[C@H](C)O)OCO4`, for which the growth was 29.7%. As to `Cc1sc2c(c1C)C(c1ccc(Cl)cc1)=N[C@@H](CC(=O)NCCCCCNC(=O)COc1ccc(C3CCC(=O)NC3=O)cc1)c1nnc(C)n1-2` (some centres undefined), the growth is 9.91% (active).

As for `N/C(=N\c1nc2ccccc2s1)NC(=O)Nc1ccc(Cl)cc1Cl`, the growth is -98.5% (active). Same read-out and setting: the value for `CC1=C(C#N)C2=NNCC(c3ccccc3)=NN2C(c2ccccc2)=C1` was 103%.

The test system of another assay is SF-539 CNS. The description is as above. Particulars: 10 µM unless noted.
For the compound `CCCSc1nc(Nc2ccc(S(N)(=O)=O)cc2)c(C#N)c(-c2ccc(Cl)cc2)n1`, the growth was -4.39% (active). The same measure, in the same setting: for `CCCCSc1nc(Nc2ccc(S(N)(=O)=O)cc2)c(C#N)c(-c2ccc(Cl)cc2)n1` the value was -25.2% (active). In the case of `Cn1cc(-c2cc3nc(-c4cn(C)c5ncccc45)cc(N)n3n2)c2ccccc21`, the growth is -78.7% (active). In the case of `Cc1ccc(C2=NN(c3nc(-c4cc5ccccc5oc4=O)cs3)C(c3ccc(C)cc3)C2)cc1` (centres undefined), the growth is 93.9%. Still for that read-out and setting: for `Cc1ccc2c(c1)nc(-c1ccccc1)n2CC(=O)N=Nc1c(O)[nH]c2ccc(Br)cc12` the value was -91.1% (active); for `O=C(Cn1nc(-c2ccccc2)ccc1=O)N/N=C/c1ccc(N2CCOCC2)cc1`, 90.5%. For the compound `O=C(NN1C(=O)/C(=C/C=C/c2ccc([N+](=O)[O-])o2)SC1=S)c1ccc(Cl)cc1`, the growth was -95.2% (active). Still for that read-out and setting: the value for `CCCCSc1nc(Nc2ccc(S(N)(=O)=O)cc2)c(C#N)c(-c2cc(OC)c(OC)c(OC)c2)n1` was 38.1%. Still for that read-out and setting: for `COc1cc2c3c(n(CCCN4CCC[C@@H]4CO)c(=O)c2cc1OC)-c1cc2c(cc1C3=O)OCO2` the value was -98.2% (active). On the same count and under the same terms, the value for `Cn1cc(-c2cc(N)n3nc(-c4cn(C)c5ncc(Br)cc45)cc3n2)c2cc(Br)cnc21` was -83.4% (active); that for `Cn1cc(-c2cc(N)n3nc(-c4c[nH]c5ccccc45)cc3n2)c2cccnc21` was -81.5% (active). As to `CN(C)c1nc(NCCNS(=O)(=O)c2ccc(C3=Nc4c(N)nc(N)nc4NC(c4ccccc4)C3)cc2)nc(Nc2ccc(F)cc2)n1` (centres undefined), the growth is -7.62% (active). Same read-out and setting: for `COc1ccc(-c2ccc(SCC(=O)NCCc3ccc(S(N)(=O)=O)cc3)nn2)cc1` the value was 88.7%; for `O=C(CCN1C(=O)/C(=C/c2ccc(F)cc2)SC1=S)N1CCOCC1`, 68.6%; for `Cc1cc2nc3c4ccccc4n(CC4=NCCN4)c3nc2cc1C`, -94.2% (active). On the same count and under the same terms, the value for `Cc1ccc(C(=O)NN2C(=O)/C(=C/C=C/c3ccc([N+](=O)[O-])o3)SC2=S)cc1` was -96.6% (active); that for `Cc1cc2nc3c([nH]c2cc1C)c1ccc(=O)cc1n3CCN(C)C` was 26.4%; that for `N/C(=N\c1nc2ccccc2s1)NC(=O)Nc1c(Cl)cccc1Cl` was 30.8%.

Regarding `Brc1ccc(-c2n(Cc3ccc4ccccc4c3)c(-c3ccccc3)c(-c3ccccc3)[n+]2Cc2ccc3ccccc3c2)cc1`, the growth was -100% (active). Take `C=C1CC[C@@H]2[C@]3(C)COC(c4cn[nH]c4-c4ccc(Br)cc4)O[C@@H]3CC[C@@]2(C)[C@@H]1C/C=C1/C(=O)OCC1O` (some centres undefined): the growth was -94.4% (active). Turning to `COc1ccc(-c2nc3cc(C)ccc3n2CC(=O)N=Nc2c(O)[nH]c3ccc(Br)cc23)cc1`, the growth is -67.1% (active). On the same count and under the same terms, for `CC12CC[C@@H]3[C@]4(C)COC(c5cn[nH]c5-c5cccc(Br)c5)O[C@@H]4CC[C@@]3(C)[C@@H]1CC(C1=CCOC1=O)O2` (some centres undefined) the value was 54.8%; for `COc1c(F)ccc(C(=O)Nc2ccc3nc(NC(=O)C4CCCN(S(=O)(=O)c5ccc(C#N)cc5)C4)sc3c2)c1F` (centres undefined), 73.1%.

With `COc1ccc2c(c1)c(-c1cc3nc(-c4cn(C)c5ncccc45)cc(N)n3n1)cn2C`, the growth is -95.8% (active).

Turning to `CC(=O)c1cc(C(=O)c2ccccc2)n2c1ccc1ccccc12`, the growth is 82.5%. Take `COc1ccc2[nH]c(=O)c(CSc3nccc(-c4ccc(OC)c(OC)c4)n3)cc2c1`: the growth was 24.7%.

With `COc1ccc(NC(=O)Cn2c3c(sc2=O)[C@H]2[C@@H](O)[C@@H](O)[C@H](O)[C@@H]2CS3)cc1`, the growth is 101%.

As to `C=C1CCC2C3(C)COC(c4cccs4)OC3CCC2(C)C1CC(Sc1ccccc1)C1=CCOC1=O` (centres undefined), the growth was 95%.

As for `CC1CN(c2oc(-c3ccc([N+](=O)[O-])cc3)nc2C#N)CC(C)O1` (centres undefined), the growth was 93.9%. Turning to `Cc1occc1C(=O)NN1C(=O)/C(=C/C=C/c2ccc([N+](=O)[O-])o2)SC1=S`, the growth was -99.4% (active). On the same count and under the same terms, for `N=C1N=C(SCc2nc3ccccc3[nH]2)NC(=O)/C1=C/c1ccc(Cl)cc1` the value was 102%; for `O=C(NN1C(=O)/C(=C/C=C/c2ccc([N+](=O)[O-])o2)SC1=S)c1ccccc1O`, -100% (active); for `COc1ccc(-c2nc3cc(C)ccc3n2CC(=O)N=Nc2c(O)[nH]c3ccc(Cl)cc23)cc1`, -52.7% (active). For `COC1=C[C@]23CCC(=O)N2CCc2cc4c(cc2[C@@H]3[C@@H]1OC(=O)[C@H](C)O)OCO4`, the growth was -34.5% (active).

Turning to `Cc1sc2c(c1C)C(c1ccc(Cl)cc1)=N[C@@H](CC(=O)NCCCCCNC(=O)COc1ccc(C3CCC(=O)NC3=O)cc1)c1nnc(C)n1-2` (some centres undefined), the growth is 23.1%. The same measure, in the same setting: for `N/C(=N\c1nc2ccccc2s1)NC(=O)Nc1ccc(Cl)cc1Cl` the value was -78.2% (active). The same measure, in the same setting: the value for `CC1=C(C#N)C2=NNCC(c3ccccc3)=NN2C(c2ccccc2)=C1` was 102%.
